Legend:
Assay in all cases: DAPPL (digital affinity profiling via proximity ligation, sequencing); 10 mM Tris-HCl pH 7.5, 50 mM NaCl, 1 mM DTT, 4% glycerol, room temperature, 30 min; GST-TFs on glutathione beads, 16-mer random dsDNA library, 0.1% formaldehyde crosslink after washing; high values mean tight binding
FLI1 = biological target: T1, FLI1 (Homo sapiens, UniProt Q01543 1-452); conditions: protein: recombinant; tags: N-terminal GST; dsDNA, one strand shown
T1 sequence: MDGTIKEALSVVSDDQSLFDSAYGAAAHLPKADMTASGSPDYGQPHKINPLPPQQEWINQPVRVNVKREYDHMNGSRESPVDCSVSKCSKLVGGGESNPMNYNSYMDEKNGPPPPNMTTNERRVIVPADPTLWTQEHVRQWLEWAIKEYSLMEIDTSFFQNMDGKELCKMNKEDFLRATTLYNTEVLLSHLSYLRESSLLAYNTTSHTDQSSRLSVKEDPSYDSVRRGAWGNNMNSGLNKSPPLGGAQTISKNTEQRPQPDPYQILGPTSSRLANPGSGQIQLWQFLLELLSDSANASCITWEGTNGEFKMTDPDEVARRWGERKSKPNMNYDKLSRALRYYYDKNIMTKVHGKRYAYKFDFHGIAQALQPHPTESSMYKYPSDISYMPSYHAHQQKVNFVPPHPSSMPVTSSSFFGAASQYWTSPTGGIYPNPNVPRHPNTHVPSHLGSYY
In short: (§1)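 Human transcription factors were made in yeast as GST fusions, captured on glutathione beads and barcoded with DNA. With a tag-only sample included, the pool was incubated with 200 nmole of a random double-stranded 16-mer DNA library in Tris/NaCl/DTT/glycerol buffer at room temperature for 30 min, then crosslinked with 0.1% formaldehyde after washing, ligated by proximity, amplified and sequenced. For binding signal, each hexamer's read frequency for a factor is divided by its frequency for the tag-only sample.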

ELK1 = biological target: T2, ELK1 (Homo sapiens, UniProt P19419 1-428); conditions: protein: recombinant; tags: N-terminal GST; dsDNA, one strand shown
T2 sequence: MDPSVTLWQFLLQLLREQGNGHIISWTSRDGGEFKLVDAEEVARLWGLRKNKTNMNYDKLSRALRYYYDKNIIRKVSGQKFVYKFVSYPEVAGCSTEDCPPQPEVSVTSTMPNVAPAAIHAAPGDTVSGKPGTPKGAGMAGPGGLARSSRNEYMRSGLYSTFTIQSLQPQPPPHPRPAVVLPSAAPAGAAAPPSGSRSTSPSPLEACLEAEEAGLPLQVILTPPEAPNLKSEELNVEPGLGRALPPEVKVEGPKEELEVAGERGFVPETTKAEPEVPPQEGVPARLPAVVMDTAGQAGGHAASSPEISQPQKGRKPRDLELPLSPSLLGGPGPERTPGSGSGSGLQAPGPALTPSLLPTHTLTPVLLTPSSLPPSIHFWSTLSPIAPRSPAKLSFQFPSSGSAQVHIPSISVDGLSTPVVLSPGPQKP
In short: as §1

GABPA = biological target: T3, GABPA (Homo sapiens, UniProt Q06546 1-454); conditions: protein: recombinant; tags: N-terminal GST; dsDNA, one strand shown
T3 sequence: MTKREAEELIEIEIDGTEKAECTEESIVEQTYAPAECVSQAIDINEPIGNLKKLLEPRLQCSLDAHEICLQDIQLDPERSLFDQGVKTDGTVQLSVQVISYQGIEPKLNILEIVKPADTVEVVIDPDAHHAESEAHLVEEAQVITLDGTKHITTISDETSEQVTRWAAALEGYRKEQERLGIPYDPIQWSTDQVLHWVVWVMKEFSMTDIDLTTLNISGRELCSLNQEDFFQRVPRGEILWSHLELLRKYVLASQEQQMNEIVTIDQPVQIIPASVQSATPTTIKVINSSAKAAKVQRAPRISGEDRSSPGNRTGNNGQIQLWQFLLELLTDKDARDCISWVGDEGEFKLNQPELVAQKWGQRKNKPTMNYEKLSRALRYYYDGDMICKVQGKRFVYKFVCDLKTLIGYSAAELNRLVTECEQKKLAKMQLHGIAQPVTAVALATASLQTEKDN
In short: as §1

ERG = biological target: T4, ERG (Homo sapiens, UniProt P11308 1-479); conditions: protein: recombinant; tags: N-terminal GST; dsDNA, one strand shown
T4 sequence: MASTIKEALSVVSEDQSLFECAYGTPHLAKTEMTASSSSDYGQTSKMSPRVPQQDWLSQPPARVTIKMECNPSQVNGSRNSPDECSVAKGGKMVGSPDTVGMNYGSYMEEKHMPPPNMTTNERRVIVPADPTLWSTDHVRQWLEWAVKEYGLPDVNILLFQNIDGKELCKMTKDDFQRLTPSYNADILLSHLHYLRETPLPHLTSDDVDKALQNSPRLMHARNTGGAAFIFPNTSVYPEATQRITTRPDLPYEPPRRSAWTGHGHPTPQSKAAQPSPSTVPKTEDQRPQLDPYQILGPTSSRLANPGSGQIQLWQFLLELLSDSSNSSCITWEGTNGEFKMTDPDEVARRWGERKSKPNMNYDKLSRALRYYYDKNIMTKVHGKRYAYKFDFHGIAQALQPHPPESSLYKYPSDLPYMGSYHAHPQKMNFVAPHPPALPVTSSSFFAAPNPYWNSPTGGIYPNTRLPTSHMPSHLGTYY
In short: as §1

ELF1 = ELF1 (Homo sapiens, UniProt P32519 1-619); conditions: protein: recombinant; tags: N-terminal GST; dsDNA, one strand shown
ELF1, sequence (P32519 whole entry): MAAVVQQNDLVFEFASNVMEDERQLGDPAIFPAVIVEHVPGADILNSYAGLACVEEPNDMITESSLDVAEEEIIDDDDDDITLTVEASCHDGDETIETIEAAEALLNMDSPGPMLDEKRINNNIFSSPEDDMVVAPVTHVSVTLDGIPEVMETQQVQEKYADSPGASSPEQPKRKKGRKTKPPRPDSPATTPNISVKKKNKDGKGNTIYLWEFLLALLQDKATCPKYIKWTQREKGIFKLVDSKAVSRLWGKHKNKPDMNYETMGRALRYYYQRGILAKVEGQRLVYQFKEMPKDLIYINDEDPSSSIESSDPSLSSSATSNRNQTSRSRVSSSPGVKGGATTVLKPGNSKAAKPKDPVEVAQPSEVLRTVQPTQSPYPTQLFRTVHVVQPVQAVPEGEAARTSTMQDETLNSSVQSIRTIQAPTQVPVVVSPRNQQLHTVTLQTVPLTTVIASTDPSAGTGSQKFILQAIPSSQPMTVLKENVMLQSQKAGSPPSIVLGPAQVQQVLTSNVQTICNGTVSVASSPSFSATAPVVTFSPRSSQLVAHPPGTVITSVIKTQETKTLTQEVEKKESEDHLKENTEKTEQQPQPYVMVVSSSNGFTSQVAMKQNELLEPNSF
In short: as §1

EHF = biological target: T5, EHF (Homo sapiens, UniProt Q9NZC4 1-300); conditions: protein: recombinant; tags: N-terminal GST; dsDNA, one strand shown
T5 sequence: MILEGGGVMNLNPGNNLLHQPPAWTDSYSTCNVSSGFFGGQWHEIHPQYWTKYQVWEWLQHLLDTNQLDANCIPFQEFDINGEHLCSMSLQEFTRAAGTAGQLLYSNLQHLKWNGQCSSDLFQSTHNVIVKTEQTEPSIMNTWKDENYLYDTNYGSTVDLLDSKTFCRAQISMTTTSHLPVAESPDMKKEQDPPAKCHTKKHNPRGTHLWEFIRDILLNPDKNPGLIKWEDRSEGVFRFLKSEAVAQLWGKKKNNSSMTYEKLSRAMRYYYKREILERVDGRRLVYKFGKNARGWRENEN
In short: as §1

SPI1 = SPI1 (Homo sapiens, UniProt P17947 1-270); conditions: protein: recombinant; tags: N-terminal GST; dsDNA, one strand shown
In short: as §1

SPIB = SPIB (Homo sapiens, UniProt Q01892 1-262); conditions: protein: recombinant; tags: N-terminal GST; dsDNA, one strand shown
SPIB, sequence (Q01892 whole entry): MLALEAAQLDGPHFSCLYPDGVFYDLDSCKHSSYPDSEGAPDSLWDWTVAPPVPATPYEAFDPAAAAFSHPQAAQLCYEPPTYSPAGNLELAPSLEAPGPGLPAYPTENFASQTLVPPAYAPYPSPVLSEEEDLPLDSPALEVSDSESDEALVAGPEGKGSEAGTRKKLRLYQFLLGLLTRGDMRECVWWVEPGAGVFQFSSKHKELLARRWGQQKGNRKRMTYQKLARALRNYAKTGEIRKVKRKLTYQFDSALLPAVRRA
In short: as §1

ELK3 = biological target: T6, ELK3 (Homo sapiens, UniProt P41970 1-407); conditions: protein: recombinant; tags: N-terminal GST; dsDNA, one strand shown
T6 sequence: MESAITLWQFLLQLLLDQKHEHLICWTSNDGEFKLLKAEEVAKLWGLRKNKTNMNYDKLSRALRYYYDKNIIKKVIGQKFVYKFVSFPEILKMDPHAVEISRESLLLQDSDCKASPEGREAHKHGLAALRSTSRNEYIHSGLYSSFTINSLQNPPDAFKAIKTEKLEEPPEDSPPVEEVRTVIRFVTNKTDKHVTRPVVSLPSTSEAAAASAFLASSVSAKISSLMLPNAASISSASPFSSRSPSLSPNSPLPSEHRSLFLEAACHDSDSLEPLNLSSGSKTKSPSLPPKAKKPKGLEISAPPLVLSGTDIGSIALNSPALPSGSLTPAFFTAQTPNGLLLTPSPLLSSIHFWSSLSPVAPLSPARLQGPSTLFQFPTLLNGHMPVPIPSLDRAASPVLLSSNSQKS
In short: as §1

FEV = biological target: T7, FEV (Homo sapiens, UniProt Q99581 1-238); conditions: protein: recombinant; tags: N-terminal GST; dsDNA, one strand shown
T7 sequence: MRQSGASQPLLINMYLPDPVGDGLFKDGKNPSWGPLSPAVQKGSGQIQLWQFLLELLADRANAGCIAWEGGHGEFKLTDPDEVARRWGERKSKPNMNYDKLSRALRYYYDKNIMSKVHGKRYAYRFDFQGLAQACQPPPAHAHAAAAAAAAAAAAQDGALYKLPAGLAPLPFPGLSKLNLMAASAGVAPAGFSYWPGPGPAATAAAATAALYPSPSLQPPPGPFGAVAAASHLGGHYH
In short: as §1

ETV5 = ETV5 (Homo sapiens, UniProt P41161 1-510); conditions: protein: recombinant; tags: N-terminal GST; dsDNA, one strand shown
ETV5, sequence (P41161 whole entry): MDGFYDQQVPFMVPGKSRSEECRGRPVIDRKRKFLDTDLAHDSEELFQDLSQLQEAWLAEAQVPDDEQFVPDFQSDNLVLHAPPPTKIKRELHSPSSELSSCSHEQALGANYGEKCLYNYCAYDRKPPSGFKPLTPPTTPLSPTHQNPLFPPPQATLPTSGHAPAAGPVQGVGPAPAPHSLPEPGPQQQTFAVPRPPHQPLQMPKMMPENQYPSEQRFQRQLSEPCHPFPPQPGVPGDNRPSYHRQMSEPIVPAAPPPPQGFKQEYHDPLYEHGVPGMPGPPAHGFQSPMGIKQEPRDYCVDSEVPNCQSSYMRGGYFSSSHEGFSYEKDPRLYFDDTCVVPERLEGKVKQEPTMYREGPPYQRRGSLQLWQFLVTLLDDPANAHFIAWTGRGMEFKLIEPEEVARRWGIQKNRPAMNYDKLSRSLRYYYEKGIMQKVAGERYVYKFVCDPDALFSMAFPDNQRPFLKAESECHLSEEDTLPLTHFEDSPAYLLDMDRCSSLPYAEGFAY
In short: as §1

HSF1 = HSF1 (Homo sapiens, UniProt Q00613 1-529); conditions: protein: recombinant; tags: N-terminal GST; chain copies: 3; dsDNA, one strand shown
HSF1, sequence (Q00613 whole entry): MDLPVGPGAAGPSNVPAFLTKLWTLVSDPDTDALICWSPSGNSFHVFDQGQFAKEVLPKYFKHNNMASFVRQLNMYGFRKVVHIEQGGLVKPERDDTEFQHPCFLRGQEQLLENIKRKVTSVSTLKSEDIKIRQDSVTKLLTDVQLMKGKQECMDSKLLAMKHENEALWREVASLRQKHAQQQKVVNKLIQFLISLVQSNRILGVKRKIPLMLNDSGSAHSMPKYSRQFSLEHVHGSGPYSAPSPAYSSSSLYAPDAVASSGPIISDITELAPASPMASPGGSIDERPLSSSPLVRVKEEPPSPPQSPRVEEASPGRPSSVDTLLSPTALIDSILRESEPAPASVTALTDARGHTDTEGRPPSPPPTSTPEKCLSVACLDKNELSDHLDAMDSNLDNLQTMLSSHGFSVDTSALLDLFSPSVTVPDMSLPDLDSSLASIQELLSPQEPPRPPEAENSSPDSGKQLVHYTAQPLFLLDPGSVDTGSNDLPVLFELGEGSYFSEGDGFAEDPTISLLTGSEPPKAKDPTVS
In short: as §1

SPIC = biological target: T8, SPIC (Homo sapiens, UniProt Q8N5J4 1-248); conditions: protein: recombinant; tags: N-terminal GST; dsDNA, one strand shown
T8 sequence: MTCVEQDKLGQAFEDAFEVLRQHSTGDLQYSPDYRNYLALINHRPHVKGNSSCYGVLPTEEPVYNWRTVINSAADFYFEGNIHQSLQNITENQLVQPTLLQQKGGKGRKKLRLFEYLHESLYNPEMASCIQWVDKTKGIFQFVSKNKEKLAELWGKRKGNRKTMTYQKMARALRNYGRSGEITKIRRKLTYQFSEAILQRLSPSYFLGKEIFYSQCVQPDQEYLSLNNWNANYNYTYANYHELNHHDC
In short: as §1

ELF4 = ELF4 (Homo sapiens, UniProt Q99607 1-663); conditions: protein: recombinant; tags: N-terminal GST; dsDNA, one strand shown
ELF4, sequence (Q99607 whole entry): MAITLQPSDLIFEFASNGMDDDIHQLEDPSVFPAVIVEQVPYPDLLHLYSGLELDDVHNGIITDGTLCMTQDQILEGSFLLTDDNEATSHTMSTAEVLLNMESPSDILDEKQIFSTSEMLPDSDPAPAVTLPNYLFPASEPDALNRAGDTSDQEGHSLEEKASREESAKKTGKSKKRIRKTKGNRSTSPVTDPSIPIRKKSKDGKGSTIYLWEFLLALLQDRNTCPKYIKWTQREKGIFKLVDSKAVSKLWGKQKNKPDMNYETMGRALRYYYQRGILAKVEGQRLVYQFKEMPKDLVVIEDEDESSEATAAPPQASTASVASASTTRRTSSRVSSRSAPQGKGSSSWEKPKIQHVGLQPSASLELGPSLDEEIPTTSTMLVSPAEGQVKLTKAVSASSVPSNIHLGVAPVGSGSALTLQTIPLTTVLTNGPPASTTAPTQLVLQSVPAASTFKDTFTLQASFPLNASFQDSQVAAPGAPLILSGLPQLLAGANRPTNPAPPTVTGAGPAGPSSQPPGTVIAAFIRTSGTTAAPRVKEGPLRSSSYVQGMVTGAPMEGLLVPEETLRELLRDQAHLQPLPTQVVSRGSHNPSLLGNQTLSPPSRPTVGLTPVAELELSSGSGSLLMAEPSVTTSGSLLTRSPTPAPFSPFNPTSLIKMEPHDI
In short: as §1

ELK4 = biological target: T9, ELK4 (Homo sapiens, UniProt P28324-2 1-405); conditions: protein: recombinant; tags: N-terminal GST; dsDNA, one strand shown
T9 sequence: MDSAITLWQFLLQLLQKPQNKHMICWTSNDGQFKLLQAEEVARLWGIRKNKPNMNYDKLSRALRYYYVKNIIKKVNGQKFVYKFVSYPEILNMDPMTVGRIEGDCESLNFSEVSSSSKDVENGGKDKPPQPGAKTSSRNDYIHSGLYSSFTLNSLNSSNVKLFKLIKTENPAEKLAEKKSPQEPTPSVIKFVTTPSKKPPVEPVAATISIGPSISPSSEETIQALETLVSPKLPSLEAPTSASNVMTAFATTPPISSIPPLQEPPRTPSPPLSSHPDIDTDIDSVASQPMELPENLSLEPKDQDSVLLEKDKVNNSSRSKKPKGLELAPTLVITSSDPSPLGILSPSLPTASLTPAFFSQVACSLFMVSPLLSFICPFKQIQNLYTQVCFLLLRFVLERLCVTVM
In short: as §1

ETV2 = biological target: T10, ETV2 (Homo sapiens, UniProt O00321 1-342); conditions: protein: recombinant; tags: N-terminal GST; dsDNA, one strand shown
T10 sequence: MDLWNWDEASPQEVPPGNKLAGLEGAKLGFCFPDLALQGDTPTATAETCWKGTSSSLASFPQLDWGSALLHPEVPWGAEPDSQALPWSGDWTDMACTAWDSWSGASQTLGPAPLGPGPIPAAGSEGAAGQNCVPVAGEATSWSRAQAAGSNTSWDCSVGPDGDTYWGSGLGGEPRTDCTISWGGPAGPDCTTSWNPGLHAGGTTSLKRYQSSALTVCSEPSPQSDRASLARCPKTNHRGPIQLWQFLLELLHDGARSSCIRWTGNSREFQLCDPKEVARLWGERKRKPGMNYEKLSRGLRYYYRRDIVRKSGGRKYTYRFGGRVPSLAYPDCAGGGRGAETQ
In short: as §1

ELF3 = biological target: T11, ELF3 (Homo sapiens, UniProt P78545 1-371); conditions: protein: recombinant; tags: N-terminal GST; dsDNA, one strand shown
T11 sequence: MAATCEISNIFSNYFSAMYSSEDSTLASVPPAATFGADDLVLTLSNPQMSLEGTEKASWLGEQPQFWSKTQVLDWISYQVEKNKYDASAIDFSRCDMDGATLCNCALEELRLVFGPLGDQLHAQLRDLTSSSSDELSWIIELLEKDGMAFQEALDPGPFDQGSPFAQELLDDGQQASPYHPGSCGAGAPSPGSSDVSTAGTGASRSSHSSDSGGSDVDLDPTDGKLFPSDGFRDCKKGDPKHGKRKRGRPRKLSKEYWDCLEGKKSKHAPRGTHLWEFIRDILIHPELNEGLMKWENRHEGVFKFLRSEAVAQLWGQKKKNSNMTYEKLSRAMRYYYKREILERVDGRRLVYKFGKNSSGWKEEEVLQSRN
In short: as §1

CRX = CRX (Homo sapiens, UniProt O43186 1-299); conditions: protein: recombinant; tags: N-terminal GST; dsDNA, one strand shown
CRX, sequence (O43186 whole entry): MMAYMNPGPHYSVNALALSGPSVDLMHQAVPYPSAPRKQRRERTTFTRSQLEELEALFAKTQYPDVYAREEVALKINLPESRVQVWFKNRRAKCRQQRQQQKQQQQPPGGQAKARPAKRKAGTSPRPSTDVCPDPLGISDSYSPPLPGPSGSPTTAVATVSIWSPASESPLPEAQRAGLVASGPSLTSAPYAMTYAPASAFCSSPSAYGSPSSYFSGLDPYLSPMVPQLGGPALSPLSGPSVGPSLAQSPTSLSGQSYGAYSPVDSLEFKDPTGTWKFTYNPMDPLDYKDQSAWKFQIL
In short: as §1

ETV1 = ETV1 (Homo sapiens, UniProt P50549 1-477); conditions: protein: recombinant; tags: N-terminal GST; dsDNA, one strand shown
ETV1, sequence (P50549 whole entry): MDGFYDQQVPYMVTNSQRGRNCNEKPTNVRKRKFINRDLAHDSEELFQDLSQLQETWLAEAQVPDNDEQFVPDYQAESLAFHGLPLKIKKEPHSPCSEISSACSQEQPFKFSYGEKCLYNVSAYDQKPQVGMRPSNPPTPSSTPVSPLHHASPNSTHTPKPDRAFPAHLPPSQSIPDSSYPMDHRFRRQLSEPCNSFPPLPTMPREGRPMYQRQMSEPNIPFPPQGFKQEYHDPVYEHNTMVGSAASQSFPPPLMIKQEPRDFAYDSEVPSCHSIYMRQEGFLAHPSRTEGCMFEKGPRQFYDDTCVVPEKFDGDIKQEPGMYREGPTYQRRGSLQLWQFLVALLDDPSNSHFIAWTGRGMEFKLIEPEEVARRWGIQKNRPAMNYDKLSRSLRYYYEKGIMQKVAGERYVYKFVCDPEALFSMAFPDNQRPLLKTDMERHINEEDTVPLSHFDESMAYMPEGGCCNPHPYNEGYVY
In short: as §1

GCCGAT
binding signal (FLI1): 1.14 fold enrichment (6-mer frequency, TF over GST control) | binding signal (ELK1): 1.09 fold enrichment (6-mer frequency, TF over GST control) | binding signal (GABPA): 1.21 fold enrichment (6-mer frequency, TF over GST control) | binding signal (ERG): 1.03 fold enrichment (6-mer frequency, TF over GST control) | binding signal (ELF1): 1.03 fold enrichment (6-mer frequency, TF over GST control) | binding signal (EHF): 1.01 fold enrichment (6-mer frequency, TF over GST control) | binding signal (SPI1): 1.12 fold enrichment (6-mer frequency, TF over GST control) | binding signal (SPIB): 1.07 fold enrichment (6-mer frequency, TF over GST control) | binding signal (ELK3): 1.08 fold enrichment (6-mer frequency, TF over GST control) | binding signal (FEV): 1.11 fold enrichment (6-mer frequency, TF over GST control) | binding signal (ETV5): 1.11 fold enrichment (6-mer frequency, TF over GST control) | binding signal (HSF1): 1.13 fold enrichment (6-mer frequency, TF over GST control) | binding signal (SPIC): 1.03 fold enrichment (6-mer frequency, TF over GST control) | binding signal (ELF4): 1.16 fold enrichment (6-mer frequency, TF over GST control) | binding signal (ELK4): 1.13 fold enrichment (6-mer frequency, TF over GST control) | binding signal (ETV2): 1.13 fold enrichment (6-mer frequency, TF over GST control) | binding signal (ELF3): 1.02 fold enrichment (6-mer frequency, TF over GST control) | binding signal (CRX): 1.46 fold enrichment (6-mer frequency, TF over GST control) | binding signal (ETV1): 1.07 fold enrichment (6-mer frequency, TF over GST control)
